In all, about 25,000 sequences were measured (“ln(normalized median fluorescence intensity)”: median about 6.7, highest 2% from about 10 on). Shown is part of a subset that was picked to be rich in the highest values.
Test system: PfHDP1 homeodomain (GST-tagged)
Assay: gcPBM binding intensity (ln(normalized median fluorescence intensity)); higher = stronger DNA binding
In short: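 GST-tagged P. falciparum DNA-binding domains, expressed in E. coli (about 25 μg on average), were applied for 1 h to an Agilent 4 × 180k array of primer-extended double-stranded 36-bp intergenic genomic probes plus negative controls. The binding buffer was 1× PBS with 1% milk, 0.2 mg/ml BSA, 0.5% salmon testes DNA and 0.03% Triton X-100. Bound protein was detected with Alexa488 anti-GST antibody and scanned at 488 nm. Binding intensity is the highest Masliner-normalised natural-log median intensity across replicate spots of either probe orientation.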

| Sequence | gcPBM binding intensity (ln) |
| --- | --- |
| TAAAATAGAAATATATGTACATATATATATGTATAT [XGTACX_site4134] | 6.4 |
| ATGCATACACTTATATGTACACATTTACATATTATT [XGTACX_site2841] | 6.93 |
| ATATTTTTATTAGTAGTGCAATTTAGTGTATATATA [GTGCAC_site9542] | 10.1 |
| TTTCCCTACCAAAAATGTACTTATAAGCGTTTTTAT [XGTACX_site739] | 6.5 |
| GAAATTTGTTATTGCACACAAATTTTTCTTTTTTTA [CACACA_site2339] | 9.6 |
| GTACATAATTATTATGCACACATATTTTTATGTATT [CACACA_site8132] | 10.5 |
| ATATATATATATATTACACACTTTTTCTTTTTTTTT [CACACA_site2780] | 9.01 |
| AAAAAAAAAAAACACACACACACACCCATATATAAA [CACACA_site1170] | 6.79 |
| AATAATTTGGTCTTATCAAAAATTAAAAATAAATAA [XGTACX_negctrl_site430] | 6.05 |
| GGATGCACACAAAAGGGTACATAAGAAAAAAACAGG [XGTACX_site8570] | 9.42 |
| AAAATATAAATTCATGTGCACATATATATTTTGTTA [GTGCAC_site9782] | 10.7 |
| ATTGAATTCCAACTGGTGCACCAGTAAGATTGAAAA [GTGCAC_site9895] | 10.1 |
| TGTGTCAAATAATTAATGTCATATATATTTTGTATA [CACACA_negctrl_site1479] | 6.11 |
| ATTATTCTATATGAAACATGCATACATTTGTATTTT [TGCATGCA_site823] | 6.53 |
| AAAAAAAATTAATTAGTGCAAAATATATACAAAATA [GTGCAC_site9762] | 10.4 |
| CAATGCTTTATCAATACATGCATATATATAGAAATA [TGCATGCA_site857] | 6.46 |
| AATATAAATAAAAACACACACACACCGATATATATA [CACACA_site5283] | 7.05 |
| ATATTATATATATGTGCACACAAAAGATATATATAT [CACACA_site2125] | 10.5 |
| ATTATCAATATGAAGGTGCATTTAAATAATATTTAC | 9.62 |

| Sequence | gcPBM binding intensity (ln) |
| --- | --- |
| AAATAAATCTTATGCACACAAATAATTAATTAAACA [CACACA_site1693] | 10.7 |
| AAATTTATATATAGTTGTACAAAAATATGTTTCGTA [XGTACX_site4801] | 6.62 |
| TTATTTGAACAATATGCACACATTTTATTTATTTTA [CACACA_site3420] | 10.1 |
| TAAATTAATACCTATGCACACATTTTTTTTTTTAAA [CACACA_site1238] | 8.59 |
| TTATATGCACTTTTTGCACACGTATGAATAACAAAA [CACACA_site1811] | 11.5 |
| TAATATTCAATTATACGTACACATATATATATATAT [XGTACX_site4245] | 9.22 |
| AAAAATATTTAAAATACACACATATCTATAATATAT [CACACA_site7032] | 6.36 |
| AACTTTTTTATATGCACACATAAACAAGGATATATA [CACACA_site2874] | 10.3 |
| TTTTTATCAAATAAATGTACACATATTAAATGAAAT [XGTACX_site555] | 6.6 |
| GAAAATAGAAAAAGCACACATATATTTTGGAATGTA [CACACA_site551] | 6.5 |
| TTTTTTTTTTTTTATACACACATTAAAATAAAAAAG [CACACA_site3946] | 6.74 |
| TTTTGAAGTAACAAATAAATAAATAAATATATAAAA [GTGCAC_negctrl_site517] | 6.53 |
| AAAAAATTAGATTATGCACACACACTAATAAATAAT [CACACA_site8604] | 9.67 |
| AATTTTTTTTTTTTGTTGCACTTTTAGAGTTTTAAT [GTGCAC_site9519] | 7.37 |
| TTTTGTACATCTTTTGCACACGTAATGTTATTATAA [CACACA_site1259] | 10.6 |
| CATATACTTCTGTGCACACGAATATTTTTCTTCTTC [CACACA_site1407] | 11.2 |
| ATATTGACAAATATTACACACATATATATATATATA [CACACA_site4079] | 9.39 |
| TTTTTTTTGGTATAATGTACATTTTCACTTATGTAT [XGTACX_site3259] | 6.97 |
| AACTCATAGCGGTGTGCACACAAAAAATTAAAAAAA [CACACA_site3033] | 11 |

| Sequence | gcPBM binding intensity (ln) |
| --- | --- |
| TGTCCTTATTTGCACACACACATATAAGAAATTTAA [CACACA_site7485] | 10.5 |
| TTACATATTTTCATTTGTACATATTCATTTTTTTTC [XGTACX_site6988] | 6.47 |
| TTTTTCTTAAAAAATTGTACACATATATATATATAT [XGTACX_site542] | 9.21 |
| ATTTTTTAAAAAGTAACACACACTCTTATATATAAT [CACACA_site9206] | 6.64 |
| TATATATATTTTTGTGTGCACTATAATATGAAAATA | 10.3 |
| AAATCAAACTTTGGTGTGCACAAATATATACATATA [GTGCAC_site9986] | 11 |
| AAAAAAAAAAAAAAATGTACATATATATATTATAAA [XGTACX_site518] | 6.33 |
| ATAATATTCGAGTGTGCACACAAACATACATATATA [CACACA_site3396] | 11.1 |
| AATATGAAATATATTACACACATTTATATGTTGAAA [CACACA_site1427] | 6.31 |
| AAAATATAATATAATGCACACATAAAACAAAAAAAA [CACACA_site8989] | 9.76 |
| ATTACATTTTTAATGCGTACTAAAAATGTATATAAG [XGTACX_site6384] | 6.6 |
| ATATATATATATCAGAGTACATTCTTTAAAATATAT [XGTACX_site5915] | 8.7 |
| TTTATTTATTTAATTACACACGAACATATAACCATT [CACACA_site7952] | 6.8 |
| AAAAAATATAGATGCACACACAAAAAAACAAATTAA [CACACA_site6718] | 8.71 |
| TATATATATTAAAAACGTACAAAATAAGAATTAATT [XGTACX_site5979] | 6.8 |
| TTTTTCTTCTGCATTATGCACACTATAATTCGTTAA [CACACA_site2837] | 10.2 |
| ATATATATAAATATATGTACATAAATATATTTGTAA [XGTACX_site6715] | 6.71 |
| ATATACATATCATGTAGTACAATTTTTTTACTTTTT [XGTACX_site7988] | 6.14 |
| TATAAAAATAATATTACACACATGTAAAATGGGGGT [CACACA_site9071] | 7.03 |
